# Source: PubChem BioAssay
# Exocytosis inh: blocks lytic granule exocytosis; TALL-104 LAMP-1 surface exposure, flow cytometry; cells stimulated with thapsigargin and PMA; inhibition, % at 10 µM; actives 0.66% (n = 360,000); AID 651702;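 active = inhibition above about 55%, limit read from the data; inconclusive = no clear call, values can overlap the other calls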
# Myeloid diff MLP: myeloid differentiation induction; AID 624256; actives 1% (n = 360,000); ER-HoxA9 myeloid progenitors, lysozyme-GFP differentiation, flow cytometry; calls only at 10 µM;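 active = normalized GFP-positive differentiation at or above the plate's own cutoff, the solvent-only control mean plus 3 SD; inconclusive = no clear call, values can overlap the other calls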;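 note: cells exposed to compound for four days before flow analysis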
# ABCB6 inh 2: blocks the human ABCB6 transporter | Q9NP58 | K562-ABCB6 porphyrin accumulation, flow cytometry, 1 h; stronger effect = lower value | fluorescence ratio to DMSO, % at 10 µM | actives 0.19% (n = 360,000) | AID 602162;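 active = fluorescence ratio to DMSO below 75%, the collection mean minus 3 SD; inconclusive = too few cells collected in the well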;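 note: signal is porphyrin accumulated inside mitochondria; 100% equals median channel fluorescence of DMSO control wells; lower ratio means ABCB6 inhibition with less porphyrin fluorescence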
# Target sequence (Q9NP58 whole entry, looked up): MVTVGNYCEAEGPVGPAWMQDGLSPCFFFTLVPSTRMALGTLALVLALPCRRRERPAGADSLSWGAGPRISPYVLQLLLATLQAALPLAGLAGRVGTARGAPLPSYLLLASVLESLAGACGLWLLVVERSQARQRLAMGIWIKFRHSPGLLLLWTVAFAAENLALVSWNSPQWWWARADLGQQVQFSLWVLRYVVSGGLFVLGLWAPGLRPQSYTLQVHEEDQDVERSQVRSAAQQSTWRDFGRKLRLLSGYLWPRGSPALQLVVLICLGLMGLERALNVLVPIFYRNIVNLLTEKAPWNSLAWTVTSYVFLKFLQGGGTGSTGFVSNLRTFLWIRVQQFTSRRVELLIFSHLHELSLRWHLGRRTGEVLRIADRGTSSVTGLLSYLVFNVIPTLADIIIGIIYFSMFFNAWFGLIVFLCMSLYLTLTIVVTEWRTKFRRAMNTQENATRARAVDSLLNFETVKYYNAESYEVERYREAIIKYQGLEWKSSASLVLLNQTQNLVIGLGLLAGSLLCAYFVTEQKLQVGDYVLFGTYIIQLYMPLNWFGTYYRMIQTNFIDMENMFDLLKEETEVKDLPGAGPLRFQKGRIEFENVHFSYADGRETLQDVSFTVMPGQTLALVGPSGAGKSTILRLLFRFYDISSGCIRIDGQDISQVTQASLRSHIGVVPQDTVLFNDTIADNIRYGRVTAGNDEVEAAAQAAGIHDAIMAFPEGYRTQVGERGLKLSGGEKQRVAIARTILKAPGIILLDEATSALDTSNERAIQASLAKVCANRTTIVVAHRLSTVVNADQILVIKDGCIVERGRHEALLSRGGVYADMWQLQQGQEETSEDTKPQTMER
# The depositor's hits bear a star; i = inactive; ? = inconclusive; . = no result shown; + = active, no number. The list is not random: actives were taken first. Their share in the collection is about 1.8%.
SMILES,Exocytosis inh,Myeloid diff MLP,ABCB6 inh 2
N=c1n(Cc2ccccc2)c2ccccc2n1CC(O)c1ccco1 (centres undefined),-4,+,133
O=C(O)[C@@H]1[C@H]2C[C@H]3c4[nH]c5ccccc5c4CCN3C[C@@H]2CC[C@@H]1O,-5,i,108
CCCNC(=O)c1onc(CSc2ccc(Cl)cc2)c1C(=O)NC(C)C,-2,i,96
CC(C)(C)C(=O)NC1CC2CCCC(C1)N2C(=O)Nc1ccccc1Cl (centres undefined),6,i,91
COc1cc(-c2cc(C(=O)Nc3cccc(S(=O)(=O)N(C)C)c3)c3ccccc3n2)cc(OC)c1OC,2,i,93
COc1ccc(Nc2nc3cc(C)ccc3cc2C#N)c(OC)c1,-3,?,80
COC1=CCC2([N+](=O)[O-])CN(CCO)CC1([N+](=O)[O-])C2 (centres undefined),8,i,106
Cc1cc(C(=O)CN2C(=O)C(=O)N(Cc3ccccc3)C2=O)c(C)n1Cc1ccccc1,-3,i,99
CCCn1c(=N)n(CC(=O)C(C)(C)C)c2ccccc21,1,i,97
CC(=O)NCCCc1nc2ccccc2n1Cc1ccccc1F,14,i,99
CC(=O)Nc1ccc(NS(=O)(=O)c2ccc3ccccc3c2)cc1,-1,+,95
CS(=O)(=O)c1ccc(-c2cnc3c(NC=O)cc(-c4ccsc4)cn23)cc1,-6,i,119
CCOc1ccc(NC(=O)c2cccc(NC(=O)c3ccccc3)c2)cc1,0,i,100
O=C1/C(=C\c2ccc(Br)cc2)SC(=S)N1NS(=O)(=O)c1ccccc1,57*,i,98
CCN(CC)c1ccc(-c2sc(Nc3ccccc3)n[n+]2-c2ccc(F)cc2)cc1,7,+,801
C[C@@H](C(=O)NCc1ccccc1)[C@@H]1C[C@@]1(C)[C@@H](NC(=O)OCc1ccccc1)c1ccccc1,12,i,103
COc1cccc(/C=N/NC(=O)c2cc3cc([N+](=O)[O-])ccc3s2)c1O,69*,?,97
CCCCC/C=C\C/C=C\C/C=C\CCCCC(=O)O,-2,+,98
Cc1nnc(-c2cccc(Br)c2)c2cn(-c3cccc(Br)c3)nc12,2,i,97
CC(=O)Nc1ccc(NS(=O)(=O)c2ccc3[nH]c(=O)[nH]c3c2)cc1,0,+,102
COc1cc(/C=C2\SC(=S)N(NC(=O)c3ccncc3)C2=O)ccc1O,16,i,192
C#CC(=O)N(c1cc(OC)ccc1OC)C(C(=O)NC1CCCC1)c1cccs1 (centres undefined),21,i,64*
Cc1cc(C)nc(N2CCCC(C(=O)NCc3ccccc3F)C2)n1 (centres undefined),4,i,102
CCCCCCSc1ccc([C@@H]2[C@H]3C(=O)N(C)C(=O)[C@H]3[C@]3(C(=O)OC)CCCCN23)cc1OC,5,+,98
COc1ccc(Oc2nc(-c3ccncc3)nc3ccccc23)cc1,5,i,89
SMILES,Exocytosis inh,Myeloid diff MLP,ABCB6 inh 2
CCc1nc2ccc(C(=O)NCCCN3CCN(c4ccccc4F)CC3)cc2nc1CC,23,i,90
CC(C)N(C)c1ncnc2c1ncn2[C@H]1CN(CCc2ccccc2)C[C@@H](CO)O1,-8,i,95
CC(C)(C)C(=O)COC(=O)c1ccc2c(c1)C(=O)N(Cc1ccco1)C2=O,5,i,96
CC1=CC2C(C(O)CC3(C)C2CC(C)C32OCOC23COCO3)C2(C)C/C(=C\O)C(=O)C=C12 (centres undefined),72*,?,93
Cc1ccc(NC(=O)C(=Cc2ccc(C(=O)O)cc2)C(=O)Nc2ccc(C)cc2C)c(C)c1,48,i,98
Cc1cccc(Nc2nc(NCc3ccco3)c3ccccc3n2)c1,22,i,82
Cc1nc(SCC(=O)O)c(C#N)c(C)c1CC(=O)c1ccccc1,-6,i,100
CCNc1nc(NCC)nc(N/N=C/c2ccc(Br)cc2)n1,-6,i,96
CCOc1ccc(CCN2C(=O)C(=O)N([C@@H](Cc3ccccc3)CN3CCC[C@H]3CN3C(=O)C(=O)NC[C@@H]3Cc3ccccc3)C[C@@H]2Cc2ccc(O)cc2)cc1,-8,i,93
O=C1/C(=C/C=C/c2ccccc2)Oc2c1ccc(O)c2CN1CCN(CCO)CC1,14,i,103
CC(C)OC(=O)CC12CN3CN(C1)CC(CC(=O)OC(C)C)(C3)C2=O,1,i,102
COc1ccc(C2/C=C\CN3CCC[C@H]3C(=O)N2Cc2ccc(F)cc2)cc1 (some centres undefined),2,i,100
C[C@H]1C=C(C(=O)N2CCOCC2)O[C@@H](OCc2ccc(CO)cc2)C1,7,+,96
CC1=C(C(=O)Nc2ccc(C)cc2C)C(c2ccc(Cl)cc2)n2nc(C(=O)OC(C)C)nc2N1 (centres undefined),-1,i,96
C=C1CC(COc2ccc3c(C)c(Cl)c(=O)oc3c2)(c2ccccc2)OC1=O (centres undefined),3,.,100
Cc1ccc(C)n1-c1ccc(C(=O)NN)cc1,-2,i,101
CCn1c(COc2ccc(=O)n(-c3ccccc3)n2)n[nH]c1=S,-1,i,104
c1cc2c3c(cccc3c1)NC1(CCC3(CC1)Nc1cccc4cccc(c14)N3)N2,60*,i,98
O=C1NC(c2ccccc2)=C(c2nc3ccccc3s2)C(c2ccc(O)cc2)N1 (centres undefined),1,+,117
O=C1/C(=C/Nc2ccc3c(c2)OCO3)CCc2ccccc21,98*,i,99
CC(C)CC(=O)Nc1ccc2c(c1)nc(CCN1CCOCC1)n2C,-1,i,103
COc1ccc(/C=C/c2ccc3ccccc3[n+]2C)cc1OC,2,+,287
CC(=O)OC[C@]12CC[C@H]3[C@@](C)(CC[C@H]4C(C)(C)CCC[C@]34C)[C@@H]1CC(C1=CC(=O)OC1O)O2 (some centres undefined),86*,i,95
COC(=O)Cn1nc(-c2ccc(C)cc2)c2ccccc2c1=O,2,i,100
COc1ccc(/C=C2\CN(Cc3ccccc3)C/C(=C\c3ccc(OC)c(O)c3)C2=O)cc1O,67*,?,95
SMILES,Exocytosis inh,Myeloid diff MLP,ABCB6 inh 2
CCN(CC(=O)Nc1ccccc1OC)C(=O)CCc1ccccc1,21,i,97
CC(=O)N/C(=C/c1ccc([N+](=O)[O-])cc1)C(=O)O,-1,i,91
CN(Cc1ccccc1)C(=O)CCn1c(=O)c2cccn2c2cccnc21,-3,i,103
O=C(NC1CCN(Cc2ccccc2)CC1)c1ccc(Cn2c(=S)[nH]c3ccc(N4CCOCC4)cc3c2=O)cc1,-2,+,107
CCN(CC)C(=O)C1=C(C)N(Cc2ccc(OC)cc2)C(=O)C(CC(=O)NC(c2ccccc2)c2ccccc2)C1 (centres undefined),-2,i,83
COc1cc(C=C2C(=O)c3ccccc3C2=O)cc(OC)c1OC,-2,+,105
Cc1ccc(N(C(=O)CNC(=O)c2ccco2)C(C(=O)NC2CCCCC2)c2cccnc2)c(C)c1 (centres undefined),-3,i,95
CNC(C)C(=O)NC(C(=O)NC(C)C(=O)Nc1cccc2ccccc12)C(C)C (centres undefined),2,i,113
Cc1ccc(NC(=O)[C@H](Cc2c[nH]c3ccccc23)NC(=O)[C@@H]2Cc3ccccc3CN2)c(C)c1,-1,+,98
